PubChem BioAssay AID651703 (Broad Institute, 2012)
Screen size: about 1,200 compounds; about 970 (81%) were called active. No rule for the calls is given here. The set was probably picked from earlier hits. A selection follows. Potency and affinity values are given separately.

The compounds below were run against Transforming acidic coiled-coil-containing protein 3 (Homo sapiens) (UniProt Q9Y6A5) (assay: ARNT/TACC3 interaction disruptors, potency, confirmation, biochemical, AlphaScreen, cherry-picked samples (AID 651703;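 also: TACC3 partner is the GST-tagged E629A mutant dimer; hits lower the signal meaning they disrupt ARNT binding to TACC3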)). Settings: AlphaScreen His-ARNT PAS-B / GST-TACC3 binding, luminescence; series mostly up to 68 µM.

outcome, inactive:
Clc1ccc(SCc2cc(N3CCOCC3)nc(-c3ccccn3)n2)cc1
CCOc1cc(/C=N/Nc2ncc(C)c(=O)[nH]2)ccc1O
O=C1C2CCCCN2C(=O)N1CCCCN1CCN(c2cccc(Br)c2)CC1 (stereo unspecified)
O=C(CCC(=O)c1cccs1)OCc1nnc(-c2ccccc2)o1
CCc1c(C)nc(Nc2nc(C)c3ccc(OC)cc3n2)[nH]c1=O
CCN(C(=O)CSc1nccn1C)c1cccc2ccccc12
COc1cc2c(cc1OC)C(Cc1ccccc1[N+](=O)[O-])=NCC2
O=C(Nc1nnc(-c2ccccc2)s1)c1cc(-c2ccccc2)on1
CCSc1nnc(NC(=O)C2CCCCC2C(=O)O)s1 (stereo unspecified)
C[C@@H]1CN([C@@H](C)CO)C(=O)c2cc(NC(=O)C3CC3)ccc2O[C@H]1CN(C)C(=O)Nc1ccc(F)cc1
CC(C)NC(=O)Nc1cccc2c1O[C@H](CN(C)C(=O)Nc1ccc(C(F)(F)F)cc1)[C@@H](C)CN([C@@H](C)CO)C2=O
C[C@H]1CN([C@@H](C)CO)C(=O)Cc2cc(NC(=O)Nc3cccc4ccccc34)ccc2O[C@H]1CN(C)CC1CCCCC1
C[C@H](CO)N1C[C@H](C)[C@@H](CN(C)C(=O)Nc2ccc3c(c2)OCO3)Oc2ccc(NC(=O)CCN3CCOCC3)cc2CC1=O
C[C@@H]1CN([C@H](C)CO)C(=O)Cc2cc(NC(=O)Nc3cccc4ccccc34)ccc2O[C@@H]1CN(C)Cc1ccc(C(=O)O)cc1
COCCCN=Cc1c(-c2ccccc2)[nH]n(-c2nc3ccccc3s2)c1=O
COc1ccc(-c2[nH]ncc2/C=N\NC(=O)c2cccs2)cc1OC
CCOc1ccc(Cl)cc1C(c1c(C)[nH][nH]c1=O)c1c(C)[nH][nH]c1=O
C#CCOc1ccc(OC)cc1C(c1c(C)[nH][nH]c1=O)c1c(C)[nH][nH]c1=O
CCCN(C)C[C@@H]1Oc2ncc(C#CCC(C)C)cc2C(=O)N([C@@H](C)CO)C[C@H]1C
O=C(O)c1ccccc1-c1ccccc1C(=O)Nc1ccc2c(c1)[nH]c(=O)c1ccccc12
O=C(Nc1nc2ccccc2s1)c1cc(-c2ccccc2)on1
Cc1onc(-c2c(Cl)cccc2Cl)c1C(=O)Nc1ccc(N2CCOCC2)cc1
Cc1ccc(C(=O)Oc2ccc(/C=C3\C(=N)N4N=C(N5CCOCC5)SC4=NC3=O)cc2)cc1
O=C1CCN(Cc2ccccc2)C=C1c1ccc(C(F)(F)F)cc1
Cc1cccc(Oc2nc(-c3ccccn3)nc3ccccc23)c1
Nc1cc2cccnc2cc1Cl
O=C(C[C@H]1C=C[C@@H](NC(=O)Nc2ccc3c(c2)OCO3)[C@H](CO)O1)NCc1ccc(Cl)cc1
N#CC1=C(N)Oc2n[nH]c(-c3ccccn3)c2C1c1c(F)cccc1Cl (stereo unspecified)
CCN(CC)C(=O)[C@H]1C[C@H](CC(=O)NCc2ccc(OC)c(OC)c2)C(=O)N2CCc3c([nH]c4ccc(Cl)cc34)[C@]12C
CN1CCN(S(=O)(=O)c2cccc(C(=O)Nc3sccc3C(N)=O)c2)CC1
O=C(NCC1CCCCC1)c1cc(-c2ccccc2)on1
COC(=O)c1sc(N)c(C(=O)OC)c1Cn1ncc(Cl)c(Cl)c1=O
Cc1ccccc1CNC(=O)c1cc(-c2ccccc2)on1
CC1=NN(c2ccccc2C)C(=O)C1
COc1cc(NC(=O)C(=O)Nc2ccc3nc4n(c(=O)c3c2)CCCCC4)cc(OC)c1OC
CN(C)c1ccc2c(c1)[C@@H]1C[C@@H](CC(=O)N3CCOCC3)O[C@@H](CO)[C@@H]1O2
O=C(C[C@H]1C[C@H]2c3cc(NC(=O)NC4CCCCC4)ccc3O[C@H]2[C@H](CO)O1)NCc1ccccc1
Clc1nssc1=Nc1nncs1
COCCNC(=O)C[C@@H]1C[C@H]2c3cc(NC(=O)C4CCOCC4)ccc3O[C@H]2[C@H](CO)O1
COc1ccccc1OCc1nc(C#N)c(NCCCn2ccnc2)o1
Cc1c(CCC(=O)O)c(=O)oc2c(C)c3occ(-c4ccc(Cl)cc4)c3cc12
Cc1c(CC(=O)NCCCCCC(=O)O)c(=O)oc2cc3occ(-c4ccccc4)c3cc12
Cc1coc2c(C)c3oc(=O)c(CCC(=O)N[C@@H](C)C(=O)N[C@@H](Cc4ccccc4)C(=O)O)c(C)c3cc12
COc1ccc(N(C(C)=O)c2nc3ccccc3[nH]2)cc1
Cc1cc(C)n(S(=O)(=O)c2ccc(Cl)cc2)n1
O=C(CCc1ccccc1)Nc1nnc(-c2ccccn2)o1
CC(=O)Nc1ccc2nc3ccccc3nc2c1
Cc1ccc(NC(=O)c2cc(-c3ccccc3)on2)cn1
Cc1ccc(C2CCN(C(=S)Nc3cccc(C)c3)C2)cc1 (stereo unspecified)
CCCNC(=O)Nc1ccc2c(c1)OC[C@H](C)N(C(=O)c1ccccc1F)C[C@@H](C)[C@@H](OC)CN(C)C2=O
CO[C@@H]1CN(C)C(=O)c2cc(NC(=O)c3ccccc3)ccc2OC[C@@H](C)N(C(=O)C2CC2)C[C@H]1C
CO[C@H]1CN(C)C(=O)c2cc(NC(=O)NC3CCCCC3)ccc2OC[C@H](C)N(CC2CC2)C[C@@H]1C
O=C(Nc1ccc2ccccc2n1)c1cc(-c2ccccc2)on1
Cc1cccc(NC(=O)c2cc(-c3ccccc3)on2)n1
CN1/C(=N\O)c2cccc3cccc1c23
O=C(C[C@@H]1C[C@@H]2c3cc(NC(=O)C4CCOCC4)ccc3O[C@@H]2[C@H](CO)O1)NCc1cccnc1
CC(C)NC(=O)N1[C@H](CO)[C@@H]2c3ccccc3NC[C@@H]21
O=C(Nc1ncc(-c2ccccc2)o1)c1cc(-c2ccccc2)on1
COC(=O)C[C@@H]1C[C@H]2c3cc(N(C)C)ccc3O[C@H]2[C@@H](CO)O1
COc1ccc(OC)c(NC(=O)COC(=O)Cn2nnc(-c3ccccc3)n2)c1
COC(=O)c1[nH]c2cc(OC)c(OC)cc2c1NC(=O)Oc1ccccc1
CC(C)NC(=O)Nc1ccc2c(c1)C(=O)N([C@H](C)CO)C[C@@H](C)[C@@H](CN(C)C(=O)Nc1ccccc1)OCCCC[C@@H](C)O2
CC(C)NC(=O)N(C)C[C@H]1OCCCC[C@H](C)Oc2ccc(NC(=O)Cc3ccccc3)cc2C(=O)N([C@H](C)CO)C[C@H]1C
C[C@@H]1CN([C@@H](C)CO)C(=O)c2cc(NC(=O)CCCN(C)C)ccc2O[C@@H](C)CCCCO[C@H]1CN(C)C(=O)Nc1cccc2ccccc12
C[C@H](CO)N1C[C@H](C)[C@H](CN(C)C(=O)Nc2cccc3ccccc23)OCCCC[C@H](C)Oc2ccc(NC(=O)CCCN(C)C)cc2C1=O
CC(C)NC(=O)Nc1ccc2c(c1)C(=O)N([C@@H](C)CO)C[C@H](C)[C@@H](CN(C)C)OCCCC[C@H](C)O2
C[C@@H]1CN([C@@H](C)CO)C(=O)c2cc(NC(=O)C3CCCCC3)ccc2O[C@@H](C)CCCCO[C@@H]1CN(C)C(=O)NC1CCCCC1
O=C(c1cc(-c2ccccc2)on1)N1CCC(N2CCCC2)CC1
O=C(Nc1nc(-c2ccccc2)cs1)c1cc(-c2ccccc2)on1
COc1ccc(-c2cnc3c(c2)C(=O)N([C@@H](C)CO)C[C@H](C)[C@@H](CN(C)Cc2cccnc2)O3)cc1
C[C@@H]1CN([C@H](C)CO)C(=O)c2cc(NS(C)(=O)=O)ccc2O[C@@H]1CN(C)S(=O)(=O)c1ccc(F)cc1
CNC[C@@H]1Oc2c(NS(=O)(=O)c3cccs3)cccc2C(=O)N([C@@H](C)CO)C[C@H]1C
C[C@@H]1CN([C@H](C)CO)C(=O)c2cccc(NC(=O)c3ccncc3)c2O[C@@H]1CN(C)Cc1ccc(-c2ccccc2)cc1
COc1ccc(S(=O)(=O)Nc2ccc3c(c2)C(=O)N([C@H](C)CO)C[C@H](C)[C@H](CN(C)S(=O)(=O)c2ccc(C)cc2)O3)cc1
O=C(CN1CCCCCC1)Nc1ccccc1[N+](=O)[O-]
Cc1nnc(NC(=O)CSc2nnc(CNC(=O)c3ccc(S(=O)(=O)N(C)C)cc3)o2)s1
CCN(CC(=O)NCc1cccs1)CC(=O)Nc1cccc(S(N)(=O)=O)c1
Cc1c(CC(=O)NCC(=O)NCC(=O)O)c(=O)oc2cc3oc4c(c3cc12)CCCC4
Cc1cc(F)ccc1NS(=O)(=O)c1cccc2nsnc12
CC(=O)NC1=NC(=O)/C(=C/c2cn(C(C)=O)nc2-c2ccccc2)S1
Cc1ccc(-c2nc(C)sc2CC(=O)NCc2ccco2)cc1
Cc1cc(=O)n(-c2ccc(O)cc2)[nH]1
O=C(NCC1CCCO1)c1onc(CSc2ccc(F)cc2)c1C(=O)O (stereo unspecified)
Cc1cc(C)c(S(=O)(=O)N2CCCC2=O)c(C)c1N(C)S(C)(=O)=O
O=C(C[C@H]1C=C[C@@H](NC(=O)C2CC2)[C@@H](CO)O1)Nc1nccs1
Cc1[nH]n2c(=O)c3c(nc2c1-c1ccccc1)CCC3
COc1cc(/C=C2\S/C(=N/S(=O)(=O)c3ccccc3)NC2=O)c([N+](=O)[O-])cc1OC
COc1ccc(Cc2nnc(N/N=C(\C)c3ccccc3)[nH]c2=O)cc1OC
O=C(CSc1nnc(-c2ccccn2)o1)Nc1ccccc1C(F)(F)F
CN1CCN(C(=O)c2cc(-c3ccccc3)on2)CC1
O=C(c1cc(-c2ccccc2)on1)N1CCc2cccnc21
